# The list is not random: actives were taken first. Their share in the collection is about 1%.
# RXFP1 antag: antagonists of human relaxin receptor RXFP1; Q9HBX9; HEK293-RXFP1, relaxin-stimulated cAMP HTRF, 30 min; hits give low values; activity change, negative = inhibition, % at 57.5 µM; 350,000 compounds, 0.59% hits;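 active = activity change of -60% or lower, but not beyond a set lower limit; inconclusive = change between -60% and -40%, or beyond the set limit; inactive = change above -40%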; note: % is set by controls: 0 for no effect and ±100 for the full control effect
# Target sequence (Q9HBX9 whole entry, looked up): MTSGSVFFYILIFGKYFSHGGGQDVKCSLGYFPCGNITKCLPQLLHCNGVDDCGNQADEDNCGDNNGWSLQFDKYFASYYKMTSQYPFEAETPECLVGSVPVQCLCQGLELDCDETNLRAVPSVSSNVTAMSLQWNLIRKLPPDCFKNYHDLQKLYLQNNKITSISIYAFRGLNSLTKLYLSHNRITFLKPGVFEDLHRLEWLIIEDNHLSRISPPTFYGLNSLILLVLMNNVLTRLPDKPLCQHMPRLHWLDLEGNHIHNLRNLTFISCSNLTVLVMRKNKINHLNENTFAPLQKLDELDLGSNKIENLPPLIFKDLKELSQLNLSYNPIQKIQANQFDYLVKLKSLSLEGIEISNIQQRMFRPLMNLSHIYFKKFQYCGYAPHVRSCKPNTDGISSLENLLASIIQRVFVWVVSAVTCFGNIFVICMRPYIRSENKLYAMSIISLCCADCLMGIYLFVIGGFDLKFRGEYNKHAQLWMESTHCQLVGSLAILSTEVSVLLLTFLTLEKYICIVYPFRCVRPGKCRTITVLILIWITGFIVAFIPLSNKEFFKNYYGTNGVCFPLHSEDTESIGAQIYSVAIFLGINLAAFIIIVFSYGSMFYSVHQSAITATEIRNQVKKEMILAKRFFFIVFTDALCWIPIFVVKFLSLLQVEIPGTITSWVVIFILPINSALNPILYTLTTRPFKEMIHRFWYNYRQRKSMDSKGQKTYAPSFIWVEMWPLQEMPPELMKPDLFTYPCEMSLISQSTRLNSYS
# gsp agonist: gsp mutant agonism. gsp mutant cells, cAMP HTRF, 30 min. 340,000 compounds, 0.13% hits. Potency, µM (top dose mostly 76.9 µM), inactives show top-dose activation (cAMP increase), usual class: activators; active = well fitted activation curve with a large enough effect; inconclusive = small, poorly fitted or top-dose-only effect, or another doubt; inactive = no such curve, though single readings can be large or run the other way; cell line not stated here;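 note: phosphodiesterase inhibitor Ro 20-1724 added with compounds to block cAMP breakdown; potency is the fitted concentration of half-maximal effect; nearly all actives have a fitted effect of over 60% in size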
#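 Cells in DMEM/10% FBS with G418 were pretreated with compounds in DMSO plus […] (300 uM stock) for 30 min at 37C. cAMP was measured by HTRF (cAMP-d2 plus anti-cAMP antibody-K) after 30 min at room temperature.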
# TSHR antagonist: blocks TSH signaling through the human TSH receptor. P16473. TSHR-expressing cells, TSH-stimulated cAMP HTRF, 2 h; hits give low values. activity change, negative = inhibition, % at 11.5 µM. 330,000 compounds, 0.2% hits. AID 504810;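 active = activity change below a set negative limit, meaning inhibition stronger than a set level, cut at about -70% in these data; inconclusive = activity change between two set negative limits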; note: % is set by controls: 0 for no effect and ±100 for the full control effect
#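 Read-out is FRET at 665 nm (cryptate excitation 337 nm) from a cryptate-tagged anti-cAMP antibody, competed by cell cAMP against cAMP-d2. Compounds are tested on freshly harvested TSHR cells challenged with 4nM TSH (EC80) for 2 hours at 37 deg C.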
# gsp antagonist: antagonists of gsp mutant (McCune-Albright syndrome); 340,000 compounds, 0.4% hits; gsp-mutant cells, cAMP HTRF, 30 min; AID 624288; Potency, µM (titrated, usually from 76.9 µM), for inactives: at the top dose activity change, negative = inhibition, most hits filed as inhibitors; calls by dose curve; cell line not stated here;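 note: intracellular cAMP measured with PDE inhibitor Ro 20-1724 present during compound exposure; potency is the fitted concentration of half-maximal effect; % is set by controls: 0 for no effect and ±100 for the full control effect; nearly all actives have a fitted effect of over 65% in size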
#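 HTRF cAMP measurement after 30 min RT detection following 30 min, 37C compound treatment alongside […] (added as 300 uM solution) in G418-selected cells seeded at 2000/well and grown 16–24 h.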
# RXFP1 agonist: activates the human relaxin receptor RXFP1; HEK293T-RXFP1 cAMP TR-FRET, 30 min; response scale: percent of porcine relaxin response, buffer zero; Potency, µM (titrated, usually from 57.5 µM), for the others: at the top dose activation, most hits filed as activators; 370,000 compounds, 0.3% hits; AID 2676; active = well fitted activation curve with a large enough effect; inconclusive = small, poorly fitted or top-dose-only effect; note: potency is the fitted concentration of half-maximal effect; % is set by controls: 0 for no effect and ±100 for the full control effect; nearly all actives have a fitted effect of over 60% in size
#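 Agonist response is measured as cAMP accumulation in an RXFP1-transfected HEK293T line under PDE4 inhibition. Values are scaled between buffer-only and 29 nM porcine relaxin, and EC50s come from standard Hill equation fits.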
# Starred values were filed as active, the others as inactive; ? = inconclusive; nt = no result given; [ ] = remark or other dose.
SMILES,RXFP1 antag,gsp agonist,TSHR antagonist,gsp antagonist,RXFP1 agonist
Cc1ccccc1Nc1c(-c2ccc(N3CCOCC3)cc2)nc2ccc(Br)cn12,-15,nt,nt,nt,1%
COc1ccc(CNC(=O)Cc2c(C)c3c(cc(C)c4c(C)c(C)oc43)oc2=O)cc1OC,0,nt,nt,nt,0%
O=C(Cc1ccc(Cl)cc1)N/N=C/c1cccc(O)c1,10,0%,17,50µM*,1%
CCNc1nc(C23CC4CC(CC(C4)C2)C3)cs1,?,-36%,-73*,-6%,0%
O=S(=O)(NCCC1=CCCCC1)c1ccc(Br)cc1,-70*,-21%,-19,-3%,-1%
O=C(C1CCCCC1)N(Cc1cccnc1)c1nc2c(F)cc(F)cc2s1,-102*,nt,nt,nt,2%
COc1ccccc1N1CCN(C(=S)Nc2ccc(S(=O)(=O)N3CCOCC3)cc2)CC1,-5,4%[15.4 µM],-20,32µM*,2%
c1ccc2c(c1)[nH]c1c(N3CCSCC3)ncnc12,2,21%,8,14µM*,1%
COc1ccc(OC)c(C2C(C(=O)c3ccc(C)o3)=C(O)C(=O)N2c2cc(C)on2)c1 (stereo not given),-12,?,-7,-34%,?
Cc1ccccc1C(=O)N1CCN(c2ccc(NC(=O)c3ccc4c(c3)OCCO4)cc2)CC1,?,-8%[15.4 µM],?,35µM*,-1%
O=C(Nc1ccc(C(F)(F)F)cc1)C(Cc1ccccc1)n1cccc1 (stereo not given),-31,nt,nt,nt,0%
CCOCCCNC(=O)C(=O)Nc1c2c(nn1-c1ccc(OC)cc1)CSC2,-16,nt,nt,nt,-1%
O=C(NCCC1=CCCCC1)C(=O)NCC1OCCCN1S(=O)(=O)c1cc(F)ccc1F (stereo not given),-1,-33%,-96*,-8%,4%
CCC(Sc1nnc2c(n1)[nH]c1ccccc12)C(=O)Nc1ccccc1OC (stereo not given),-6,nt,nt,nt,8%
O=C(NCCC1=CCCCC1)C(=O)NCC1OCCCN1S(=O)(=O)c1ccc(F)cc1 (stereo not given),2,-6%,-22,-4%,1%
O=C(Cn1ncc2c([nH]c3ccccc32)c1=O)NCC1CCN(Cc2ccc(F)cc2)CC1,10,13%,-138*,9%,-2%
CC(C)=CCNc1ncnc2c1ncn2[C@@H]1O[C@H](CO)[C@@H](O)[C@H]1O,15,nt,nt,nt,nt
CSc1nnc(NC(=O)c2nc(S(=O)(=O)Cc3ccccc3F)ncc2Cl)s1,-40,-16%[15.4 µM],-46,35µM*,-2%
Cc1ccc(-c2csc(/C(C#N)=C/c3ccccc3Cl)n2)cc1,2,nt,nt,nt,6%
CC(=O)c1cccc(NC(=O)c2sc(-n3nc(C)c(CCC(C)C)c3C)nc2C)c1,-14,nt,nt,nt,?
CCCCC(=O)OC1=C(C(=O)c2ccccc2)N(CC)S(=O)(=O)c2ccccc21,?,nt,nt,nt,-1%
O=C(O)CCCCCN1C(=O)/C(=C\c2cn(-c3ccccc3)nc2-c2cccs2)SC1=S,4,-49%,5,35µM*,4%
COCCn1c(=O)[nH]c2cc(C(=O)N3CCN(c4ccccc4OC)CC3)ccc2c1=O,-14,5%,-13,4%,-1%
Cc1cc(OCC(=O)Nc2ccc(-c3nc4cc(Cl)ccc4o3)cc2)cc(C)c1Cl,nt,nt,nt,nt,2%
Cc1ccccc1-c1nc(CS(=O)(=O)CC(=O)NC2CC2)c(C)o1,-78*,4%,23,1%,0%
SMILES,RXFP1 antag,gsp agonist,TSHR antagonist,gsp antagonist,RXFP1 agonist
O=C(Nc1ccc2nc(SCC(=O)N3CCOCC3)sc2c1)c1cccc(Cl)c1,-82*,nt,nt,nt,3%
Cc1ccc(C)c(N2CCN(C(=O)c3c4c(nc5ccccc35)C(=O)N(C3CCCCC3)C4)CC2)c1,7,nt,nt,nt,-4%
COc1ccc(OCC(=O)NCc2ccc3c(c2)CCN3C(=O)c2cccc(C)c2)cc1,-5,nt,nt,nt,1%
N#C/C(=C\c1cccnc1)C(=O)Nc1cccc2ccccc12,-67*,?,9,10%,-1%
CCOc1ccc(S(=O)(=O)Nc2ccccc2SC)c2cccnc12,7,-16%,-5,13µM*,-3%
CC(C)(C)OC(=O)NCCCCCc1nnc(SCC(=O)Nc2cccc(Cl)c2)o1,-3,13%,?,35µM*,2%
COc1cccc(/C=N/NC(=O)CSc2cccc3cccnc23)c1,0,16%,-4,2%,11%
COc1ccccc1OCCCCn1c(-c2ccc(Cl)cc2)nc2ccccc2c1=O,-9,nt,nt,nt,3%
Cc1cc(N2C(=O)C(O)=C(C(=O)c3ccc(C)o3)C2c2ccc([N+](=O)[O-])cc2)no1 (stereo not given),-12,16%,-11,-15%,1%
Cc1cccc(C)c1N1CCN(C(=O)c2ccc3c(c2)OCO3)CC1,-62*,2%[15.4 µM],10,-14%,0%
COC(=O)c1sccc1NC(=O)CN(C)NS(=O)(=O)c1ccc(F)cc1,20,-1%,21,50µM*,2%
Cc1oc(-c2ccccc2F)nc1CS(=O)(=O)CC(=O)N1CCN(c2ccc(Cl)cc2)CC1,nt,nt,nt,nt,1%
NC(=O)c1cc2ccccc2o/c1=N/NC(=O)c1cccc(Cl)c1,3,?,-79*,2%,1%
COc1ccc(NC(=O)CN(C)C(=O)c2cc(-c3ccccc3)nc3ccccc23)cc1,?,14%[15.4 µM],12,-26%,1%
Cc1ccc(NC(=O)CSc2nccn2C2CCCC2)cc1Cl,-13,nt,nt,nt,0%
Cc1c(CCNC(=O)c2c(F)cccc2F)sc2nc(-c3ccc(F)cc3)nn12,-10,nt,nt,nt,2%
COc1ccc(CCNC(=O)CCCn2c(=O)c3cccn3c3ccc(F)cc32)cc1OC,-20,nt,nt,nt,?
Nc1nc(Sc2ccc([N+](=O)[O-])c3nonc23)c2[nH]cnc2n1,13,13µM*,nt,-17%,nt
Cc1ccc(-n2ccnc(NCCc3ccc(S(N)(=O)=O)cc3)c2=O)c(C)c1,nt,nt,nt,nt,0%
O=C(CSc1cccc2cccnc12)N/N=C/c1ccc(O)cc1,-6,-36%,-78*,-11%,3%
CCNC(=O)c1cnc2sc(N3CCC(C)CC3)nn2c1=O,-2,nt,nt,nt,15%
CCc1ccc(NC(=O)CCC(=O)c2ccccc2)cc1,3,-5%,7,35µM*,-3%
O=C(Cn1c(=O)n(-c2ccc(Cl)cc2)c(=O)c2sc3ccccc3c21)NC1CCCC1,nt,nt,nt,nt,1%
CC1=NOC(=O)/C1=C\c1ccc(-c2ccc(Br)cc2)o1,-25,4µM*,29,-4%,19%
O=C(O)CCCCn1c(SCc2cc(=O)n3cc(Cl)ccc3n2)nc2ccsc2c1=O,-5,?,4,14%,?
Oc1ccccc1N=Nc1ccccc1O,-29,-7%,22,35µM*,3%
Cc1ccnc(Nc2nc(-c3ccc(O)c(O)c3)cs2)c1,?,15%,-23,-5%,1%

# Screening data: PubChem BioAssay, National Center for Advancing Translational Sciences (NCATS)
